Test results as given in the supplement of paper PMC10338343.
± gives the standard deviation.

What follows are sequences tested on MILI (PIWIL2) piRISC loaded with L1MC piRNA (26 nt) (assay: pre-steady-state target cleavage rate (min^-1); guide: L1MC piRNA 5'p-UAACUAAAUACUAUGCAAGCUGUAGG; MIWI and MILI are mouse PIWI proteins and EfPiwi is from a freshwater sponge; tags in brackets are library labels; higher = faster piRNA-guided slicing of the target). Settings: auxiliary factor: 500 nM mouse GTSF1.
Experimental: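 Cleave-'n-Seq: a library of target RNAs (target site embedded in constant flanks, ACAGCATTCCGCGTTAGTGATATCCG... 5' flank; DNA-blocked outside the site) at 0.1 nM was incubated with 1 nM active mouse MILI or MIWI piRISC (synthetic 5'-monophosphorylated piRNA guide) with or without 500 nM mouse GTSF1 at 33 °C for 1 min to 16 h. Uncleaved targets were sequenced and normalised to non-target controls, and the pooled three trials were fitted to a burst-and-steady-state model to give the pre-steady-state cleavage rate (min^-1; k3 is constrained to at most 1e-4). Sequence is the target site only; target names encode pairing extent (gX:gY) and contiguous / 1-mismatch / 2-mismatch / bulge geometry. Fits with R² ≤ 0 are excluded.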

Sequence	pre-steady-state target cleavage rate
UCCUGGAUGUCGAACCAUAGAAAUUAGUUA	< 0.0001
UCCUGGAACAGCUAGCAUUGUAUUUAGUUA	0.164 ± 0.013
UCCUGCUUCAGCUUGCAAAGUAUUUAGUUA	0.122 ± 0.0063
UCCUGGAUGUCCUUGGAUACUAUUUAGUUA	0.0119 ± 0.0061
UCCUGGAUGAGCAUGCAUAGUAUUUUGUUA	0.115 ± 0.025
UCCUGGUACACCUUGCAUAGUAUUUACAAA	0.046 ± 0.018
UCCUGCUACACGUUGCAUAGUAUUUAGUAA	0.215 ± 0.028
UCCUGGAUCACGAUGCAUAGUAUUUUCAAA	0.0499 ± 0.012
UCCUGGAUGUGCAUGCAUAGUAUAUAGUUA	0.19 ± 0.029
UCCUGGAUGUCGAUGCAUAGUAUAUAGUUA	0.143 ± 0.028
UCCUGGAUGUCGAUGCAUAGUAUUUAGUUC [g2:g17:cont:t1C]	0.0657 ± 0.0091
UCCUGGAUGUCGAUGCAUAGUGUUUAGUUA	0.0372 ± 0.0094
UCCUGGAUCAGGUUGCAUAGUUUUUAGUUA	0.023 ± 0.0088
UCCUGGAUGUCCUUGGAUAGUAUUUAGAUA	0.129 ± 0.035
UCCUGGAUGUGCAUGCAAAGUAUUUAGUUA	0.0175 ± 0.0048
UCCUGCUACUGCUUGCAUAGUAAUUAGUUA	0.175 ± 0.023
UCCUCCUACACGCUUGCAUAGUAUUUAGUUA	0.207 ± 0.013
UCCUGCUACAGCUUGCAUUGUAUUUAGAUA	0.106 ± 0.017
UCCUGGAUCAGCUUGGAUAGUAUUUAGAUA	0.0949 ± 0.016
UCCUGGAUCAGGAAGCAUAGUAUUUACAAA	0.00413 ± 0.0036
UCCUGGAUCAGCUUGCAUAGAUAUUUAGUUA	0.0135 ± 0.004
UCCUGGGACAGCUUGCAUAGUAUUUAGUUA	0.231 ± 0.024
UCCUGGAUCAGCUUGUAUAGUAUUUAGUUA	0.301 ± 0.015
UCCUGCUACAGCUUGCAUAGUAAUUUAGUUA	0.233 ± 0.023

Same assay, conditions: auxiliary factor: none (no GTSF1)

Sequence	pre-steady-state target cleavage rate
UCCUGGAUGUCGAACGUAAGUAUUUAUUUA	< 0.0001
UCCUGGAACAGCUAGCAUUGUAUUUAGUUA	0.0074 ± 0.0021
UCCUGCUUCAGCUUGCAAAGUAUUUAGUUA	0.00828 ± 0.0015
UCCUGCUACACGUUGCAUAGUAUUUAGUAA	0.00567 ± 0.0021
UCCUGGAUGUGCAUGCAUAGUAUAUAGUUA	0.00367 ± 0.0031
UCCUGGAUGUCGAUGCAUAGUAUAUAGUUA	0.00598 ± 0.0024
UCCUGGAUGUCGAUGCAUAGUAUUUAGUUC [g2:g17:cont:t1C]	0.00831 ± 0.0023
UCCUGGAUGUCGAUGCAUAGUGUUUAGUUA	0.0049 ± 0.0026
UCCUGGAUCAGGUUGCAUAGUUUUUAGUUA	0.00644 ± 0.0022
UCCUGGAUGUGCAUGCAAAGUAUUUAGUUA	0.00933 ± 0.0024
UCCUGCUACUGCUUGCAUAGUAAUUAGUUA	0.00358 ± 0.0023
UCCUCCUACACGCUUGCAUAGUAUUUAGUUA	0.00734 ± 0.0025
UCCUGGAUCAGCUUGCAUAGAUAUUUAGUUA	0.00307 ± 0.0026
UCCUGGGACAGCUUGCAUAGUAUUUAGUUA	0.0138 ± 0.0034
UCCUGGAUCAGCUUGUAUAGUAUUUAGUUA	0.0104 ± 0.0028
UCCUGCUACAGCUUGCAUAGUAAUUUAGUUA	0.00525 ± 0.0024
